A number with no mark means an inactive call. For part of these data: Results with a measured potency or affinity are listed apart. Calls of active or inactive are those of the source. Unless noted, no rule for the calls is given here.
Experiments:
[1] = antimalarial activity against Dd2 strain (AID 2302;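 active = growth inhibition above 50% at the single 2 µM test dose, taken to imply half-maximal potency below 2 µM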;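 also: 0% = DMSO untreated growth and 100% = chloroquine plus artemisinin killed control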); conditions: P. falciparum Dd2 in RBCs, LDH growth readout, 72 h; at 2 µM; hits give high values
[2] = HepG2 cytotoxicity, primary screen, cytotoxicity control for P. falciparum antimalarial project, cell-based, ATP luminescence (AID 2303;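 active = inhibition above 50%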;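 also: 0% = DMSO wells and 100% = digitonin-killed cells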); conditions: HepG2 viability, 24-48 h, at 10 µM, hits give high values
[3] = molecular target: L-lactate dehydrogenase (Plasmodium falciparum (isolate CDC / Honduras)) (UniProt Q27743); assay: PfLDH activity inhibition – cell lysate, 3D7 strain, counter-screen for P. falciparum growth inhibition project (AID 2304);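 also: 0% = vehicle and 100% = reference inhibitor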; conditions: P. falciparum 3D7 crude extract, LDH APAD/NBT absorbance; at 2 µM; hits give high values
L-lactate dehydrogenase (Plasmodium falciparum (isolate CDC / Honduras)), sequence (Q27743 whole entry, looked up): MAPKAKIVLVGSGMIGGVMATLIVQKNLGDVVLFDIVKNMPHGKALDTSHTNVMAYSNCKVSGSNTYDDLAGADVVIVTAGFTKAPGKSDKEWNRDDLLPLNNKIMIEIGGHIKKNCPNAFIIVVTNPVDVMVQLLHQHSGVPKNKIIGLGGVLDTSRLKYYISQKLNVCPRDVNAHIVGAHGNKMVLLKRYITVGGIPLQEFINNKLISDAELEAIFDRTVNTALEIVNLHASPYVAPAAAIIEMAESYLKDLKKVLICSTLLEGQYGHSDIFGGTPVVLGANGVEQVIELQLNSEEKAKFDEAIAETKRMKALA

[4] = inhibition of 3D7 malaria parasite growth – strain 3D7 (AID 2306);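 also: 0% = DMSO wells and 100% = chloroquine plus artemisinin control wells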; conditions: P. falciparum 3D7 erythrocytic growth, LDH absorbance, 72 h; at 2 µM; hits give high values
[5] = molecular target: Calcium-dependent protein kinase 1 (Plasmodium falciparum (isolate 3D7)) (UniProt P62344); assay: PfCDPK1 kinase inhibitors, biochemical, TCAMS library (AID 1159585; cut-off not given, nearly all actives have IC50 up to about 0.98 µM;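 also: inhibitors leave more ATP so luminescence rises with inhibition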); conditions: recombinant PfCDPK1, Kinase-Glo ATP depletion luminescence
Calcium-dependent protein kinase 1 (Plasmodium falciparum (isolate 3D7)), sequence (P62344 whole entry, looked up): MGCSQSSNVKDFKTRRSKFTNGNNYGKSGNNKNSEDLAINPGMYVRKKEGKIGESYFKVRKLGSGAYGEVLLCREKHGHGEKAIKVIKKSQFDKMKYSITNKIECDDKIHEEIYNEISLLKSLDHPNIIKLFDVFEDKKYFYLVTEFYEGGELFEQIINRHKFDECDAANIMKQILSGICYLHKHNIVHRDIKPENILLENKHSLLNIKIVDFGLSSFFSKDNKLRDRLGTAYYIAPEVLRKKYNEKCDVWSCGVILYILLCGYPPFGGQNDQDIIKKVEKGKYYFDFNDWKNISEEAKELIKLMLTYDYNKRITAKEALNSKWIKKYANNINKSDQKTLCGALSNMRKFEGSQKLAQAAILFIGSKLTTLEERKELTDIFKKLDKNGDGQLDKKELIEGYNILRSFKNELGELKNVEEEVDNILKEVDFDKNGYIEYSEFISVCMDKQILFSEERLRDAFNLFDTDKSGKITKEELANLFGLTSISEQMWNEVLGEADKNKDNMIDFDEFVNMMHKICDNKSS

[6] = molecular target: Plasmodium falciparum protein kinase 6 (PK6, PF3D7_1337100) (UniProt Q8IDW1); assay: PfPK6 kinase inhibitors, biochemical, TCAMS library (AID 1159586); conditions: recombinant PfPK6, Kinase-Glo ATP depletion luminescence
Plasmodium falciparum protein kinase 6 (PK6, PF3D7_1337100), sequence (Q8IDW1 1-305): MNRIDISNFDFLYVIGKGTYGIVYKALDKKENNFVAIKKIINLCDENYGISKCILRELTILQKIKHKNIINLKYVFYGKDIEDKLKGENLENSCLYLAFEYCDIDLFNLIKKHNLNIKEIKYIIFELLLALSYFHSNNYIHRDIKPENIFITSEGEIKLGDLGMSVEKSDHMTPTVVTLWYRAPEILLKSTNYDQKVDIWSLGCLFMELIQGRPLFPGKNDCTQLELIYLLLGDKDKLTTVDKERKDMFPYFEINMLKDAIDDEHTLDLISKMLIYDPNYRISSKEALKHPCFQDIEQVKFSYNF

[7] = molecular target: Protein kinase 7 (PK7), Plasmodium falciparum 3D7 (PF3D7_0213400) (UniProt Q7YTF7); assay: inhibition of Plasmodium PK7 catalytic activity – biochemical, TCAMS antimalarial set, Kinase-Glo luminescence (AID 1159587); conditions: recombinant PfPK7, Kinase-Glo ATP depletion luminescence
Protein kinase 7 (PK7), Plasmodium falciparum 3D7 (PF3D7_0213400), sequence (Q7YTF7 1-343): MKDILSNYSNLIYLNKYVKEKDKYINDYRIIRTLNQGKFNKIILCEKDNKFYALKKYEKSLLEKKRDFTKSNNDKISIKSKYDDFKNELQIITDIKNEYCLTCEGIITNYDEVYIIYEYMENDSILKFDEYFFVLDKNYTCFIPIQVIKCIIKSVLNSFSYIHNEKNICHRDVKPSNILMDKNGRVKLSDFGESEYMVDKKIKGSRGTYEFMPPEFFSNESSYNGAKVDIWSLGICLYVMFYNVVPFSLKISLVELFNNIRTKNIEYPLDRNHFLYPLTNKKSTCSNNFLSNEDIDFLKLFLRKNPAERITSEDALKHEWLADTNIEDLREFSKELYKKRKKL

[8] = molecular target: Calcium-dependent protein kinase 4 (Plasmodium falciparum (isolate 3D7)) (UniProt Q8IBS5); assay: PfCDPK4 kinase inhibitors, biochemical, TCAMS library (AID 1159588; cut-off not given, nearly all actives have IC50 up to about 0.91 µM); conditions: recombinant PfCDPK4, Kinase-Glo ATP depletion luminescence
Calcium-dependent protein kinase 4 (Plasmodium falciparum (isolate 3D7)), sequence (Q8IBS5 whole entry, looked up): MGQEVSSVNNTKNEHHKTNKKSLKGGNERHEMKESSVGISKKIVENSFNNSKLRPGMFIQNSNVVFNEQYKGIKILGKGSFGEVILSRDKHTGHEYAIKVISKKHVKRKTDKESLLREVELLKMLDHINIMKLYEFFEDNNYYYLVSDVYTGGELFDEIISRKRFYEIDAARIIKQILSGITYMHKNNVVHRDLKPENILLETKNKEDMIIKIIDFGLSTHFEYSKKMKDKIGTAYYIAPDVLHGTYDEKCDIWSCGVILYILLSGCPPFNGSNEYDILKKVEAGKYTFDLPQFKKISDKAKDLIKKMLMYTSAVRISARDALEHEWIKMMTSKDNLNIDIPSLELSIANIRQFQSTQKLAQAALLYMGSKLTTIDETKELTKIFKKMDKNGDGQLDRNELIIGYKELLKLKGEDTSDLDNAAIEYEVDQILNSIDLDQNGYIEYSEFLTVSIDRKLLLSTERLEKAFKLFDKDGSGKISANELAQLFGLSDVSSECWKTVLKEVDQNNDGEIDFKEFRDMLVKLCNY

Row | SMILES | growth inhibition [1] | inhibition [2] | inhibition [3] | growth inhibition [4] | outcome [5] | outcome [6] | outcome [7] | outcome [8]
1 | O=C(/C=C/c1ccc(Cl)c(Cl)c1)NCCCCCN1CCCN(C(=O)Nc2ccc(Br)cc2)CC1 | -4% | 38% | 0% | 99% (active) | inactive | inactive | inactive | inactive
2 | CC(C)NCc1cccc(-c2cccc(-c3nc4ccccc4[nH]3)c2)c1 | 22% | 11% | -2% | 100% (active) | inactive | inactive | inactive | inactive
3 | Cc1[nH]c2ccc(O)cc2c1C1CCN(CCCCCNC(=O)/C=C/c2ccc(Cl)c(Cl)c2)CC1 | 1% | 33% | 2% | 101% (active) | inactive | inactive | inactive | inactive
4 | CCn1c(-c2nonc2N)nc2c(Cl)ncc(O[C@H](CCN)c3ccccc3F)c21 | 88% (active) | 15% | -2% | 96% (active) | inactive | inactive | inactive | inactive
5 | COc1cccc(CNC(=O)c2cc(CNCc3ccccc3)ccc2-c2cccc(CNCc3ccc(-c4ccccc4)cc3)c2)c1 | 15% | 22% | 8% | 95% (active) | inactive | inactive | inactive | inactive
6 | O=C(Nc1cccc(CN2CCCN(Cc3ncc[nH]3)CC2)c1)c1cc2ccccc2s1 | 35% | 22% | -2% | 99% (active) | inactive | inactive | inactive | inactive
7 | C=CCn1cc(C2CCN(CCCCNC(=O)c3sc(-c4ccc(C(F)(F)F)cc4)nc3CO)CC2)c2cc(OC)ccc21 | 4% | 40% | 4% | 91% (active) | inactive | inactive | inactive | inactive
8 | COc1ccc(NC(=O)/C=C/c2ccccc2Cl)cc1OCCN1CCC(N2CCCCC2)CC1 | 49% | 3% | 1% | 101% (active) | inactive | inactive | inactive | inactive
9 | COc1cccc(C(=O)NC(c2ccccc2OC)c2cc(Cl)c3cccnc3c2O)c1 (configuration not stated) | 36% | 58% (active) | 4% | 91% (active) | inactive | inactive | inactive | inactive
10 | CCN(CC)CCN(Cc1ccc(-c2ccc(C(F)(F)F)cc2)cc1)C(=O)Cn1cc(CCCc2cccc(F)c2F)c(=O)c2ccccc21 | 20% | 13% | -4% | 89% (active) | inactive | inactive | inactive | inactive
11 | Cc1cc(OCc2ccccc2)c(OCc2ccccc2)cc1C(O)CN(C)Cc1ccccc1 (configuration not stated) | 87% (active) | 14% | -2% | 96% (active) | inactive | inactive | inactive | inactive
12 | CCNc1cc(C(=O)N[C@@H](Cc2ccccc2)[C@H](O)CNCc2cccc(-c3cncnc3)c2)cc(N2CCCC2=O)c1 | 96% (active) | 5% | 2% | 97% (active) | inactive | inactive | inactive | inactive
13 | O=S(=O)(Nc1ccc2nccc(N3CCNCC3)c2c1)c1ccc2c(Cl)cccc2c1 | 2% | 11% | -2% | 100% (active) | inactive | inactive | inactive | inactive
14 | N#Cc1cncc(-c2nc3c(N4CCN(c5cnccn5)CC4)cccc3n2CCNCc2ccccc2)c1 | 31% | 0% | 4% | 99% (active) | inactive | inactive | inactive | inactive
15 | NC1=NC(c2ccccc2)(c2ccccn2)C(=O)N1CCCc1ccccc1 (configuration not stated) | 64% (active) | -1% | -2% | 85% (active) | inactive | inactive | inactive | inactive
16 | O=C(Nc1cccc(-c2csc(-c3nc4ccccc4[nH]3)c2)c1)c1ccoc1 | 67% (active) | 36% | 1% | 96% (active) | inactive | inactive | inactive | inactive
17 | C#CCN(Cc1ccc2nc(N)[nH]c(=O)c2c1)c1ccc(C(=O)N[C@@H](CCC(=O)O)C(=O)O)cc1 | 96% (active) | 45% | 3% | 95% (active) | inactive | inactive | inactive | inactive
18 | C#CCOc1ccc(N2C(N)=NC(N)=NC2(C)C)cc1 | -3% | 43% | 6% | 94% (active) | inactive | inactive | inactive | inactive
19 | Cc1[nH]c(C)c(-c2ccc(Oc3cccc(Cl)c3)cc2)c(=O)c1Cl | 97% (active) | 40% | -3% | 99% (active) | inactive | inactive | inactive | inactive
20 | C=CCc1cccc(C)c1OCCCON1C(N)=NC(N)=NC1(C)C | 95% (active) | 65% (active) | -8% | 94% (active) | inactive | inactive | inactive | inactive

Row | SMILES | growth inhibition [1] | inhibition [2] | inhibition [3] | growth inhibition [4] | outcome [5] | outcome [6] | outcome [7] | outcome [8]
21 | COc1cc2nc(N3CCN(c4nc(N)c5cc(OC)c(OC)cc5n4)CC3)nc(N)c2cc1OC | 99% (active) | 13% | -4% | 101% (active) | inactive | inactive | inactive | inactive
22 | Cn1nc(-c2ccc(NC(=O)Nc3cc(C(F)(F)F)cc(C(F)(F)F)c3)c(F)c2)c2cnc(NCCN3CCOCC3)nc21 | 37% | 43% | -6% | 94% (active) | inactive | inactive | inactive | inactive
23 | O=C(NCc1ccc(Cl)c(Cl)c1)c1ccc(-c2nc3ccc(Cl)cc3[nH]2)cc1 | 22% | 20% | -6% | 96% (active) | inactive | inactive | inactive | inactive
24 | Cc1[nH]c(C)c(-c2ccc(-c3ccc(OC(F)(F)F)cc3)cc2)c(=O)c1Cl | 97% (active) | 24% | 1% | 98% (active) | inactive | inactive | inactive | inactive
25 | O=c1nc(C=Cc2ccc(Br)cc2)oc2ccccc12 | 66% (active) | -8% | -1% | 97% (active) | inactive | inactive | inactive | inactive
26 | Cc1cccc(NC(=O)N(Cc2cc3cc(C)cc(C)c3[nH]c2=O)C2CC2)c1 | 94% (active) | 3% | 2% | 97% (active) | inactive | inactive | inactive | inactive
27 | O=C(/C=C/c1ccc(Cl)c(Cl)c1)NCCCCCN1CCCN(C(=O)Nc2ccc(Cl)cc2)CC1 | -5% | 21% | -5% | 100% (active) | inactive | inactive | inactive | inactive
28 | COc1ccc(CN(C)CCCc2ccc(NC(=O)c3cccc4c(=O)c5cccc(F)c5[nH]c34)cc2)cc1OC | 94% (active) | 100% (active) | 0% | 100% (active) | inactive | inactive | inactive | inactive
29 | O=C(Cc1cn(-c2ccccc2)nc1-c1ccc(Cl)cc1)Nc1nccs1 | 8% | 9% | 1% | 88% (active) | inactive | inactive | inactive | inactive
30 | N#Cc1ccc(N(CCNS(=O)(=O)c2cc(Br)c(Cl)s2)Cc2ccccc2C(F)(F)F)cc1C(F)(F)F | 57% (active) | 3% | -1% | 92% (active) | inactive | inactive | inactive | inactive
31 | COc1ccc(CNc2nc(NCc3ccc(C(F)(F)F)cc3)c3cc(OC)c(OC)cc3n2)cc1OC | 100% (active) | 80% (active) | -3% | 103% (active) | inactive | inactive | inactive | inactive
32 | O=C(CSc1nc2ccccc2c(=O)n1CC1CCCO1)Nc1cc(C(F)(F)F)ccc1Cl (configuration not stated) | 95% (active) | 12% | -2% | 97% (active) | inactive | inactive | inactive | inactive
33 | COC(=O)c1ccc2c(c1)nc(Nc1cccc(F)c1)n2CC(O)c1ccccn1 (configuration not stated) | 96% (active) | -7% | -1% | 99% (active) | inactive | inactive | inactive | inactive
34 | CNC(=O)C1Cc2c([nH]c3ccc(Cl)cc23)C2(CCN(CCc3ccccc3)CC2)N1 (configuration not stated) | 16% | 2% | -2% | 98% (active) | inactive | inactive | inactive | inactive
35 | COC(=O)c1ccc(OCC(O)CO)cc1O (configuration not stated) | 23% | 4% | 5% | 101% (active) | inactive | inactive | inactive | inactive
36 | NC(N)=NN=Cc1c2ccccc2c(Cl)c2ccc(Cl)cc12 | 89% (active) | 97% (active) | 8% | 98% (active) | inactive | inactive | inactive | inactive
37 | CN(C)[C@@H]1C(=O)C(C(N)=O)=C(O)[C@@]2(O)C(=O)C3=C(O)c4c(O)ccc(C#Cc5ccccn5)c4C[C@H]3C[C@@H]12 | 75% (active) | 17% | -6% | 92% (active) | inactive | inactive | inactive | inactive
38 | Cc1cc(CN2CC[C@H](NC(=O)c3ccc(Cl)c(Cl)c3)C2)ccc1OCCN1CCCC1 | 92% (active) | 56% (active) | 0% | 101% (active) | inactive | inactive | inactive | inactive
39 | Cc1cnc(-c2cccc(C(=O)NC3CCC(CCN4CCc5ccc(C#N)cc5CC4)CC3)c2)[nH]1 (configuration not stated) | 69% (active) | 23% | 1% | 100% (active) | inactive | inactive | inactive | inactive

Source: PubChem BioAssay
